Assay results taken from PubChem BioAssay (EPA / NIEHS).
“And” between values parts separate entries of the source, which are not always exact repeats. Identical values can stand only once. Results filed as inconclusive are left out. More than one record can exist for a structure, and the calls need not agree. The source made the active and inactive calls. The calls were made as follows, unless noted: active = hit-call score of the fitted dose curve at least 0.9, where 1 is the maximum; inactive = score below 0.9.

Experiments:
[1] = molecular target: Steroid hormone receptor ERR1 (Homo sapiens) (UniProt P11474); test: ATG_ERRa_TRANS: Attagene TRANS-FACTORIAL HepG2 Assay for human Estrogen-Related Receptor alpha (ERRa) (AID 2282971; active = hit-call score of the fitted dose curve at least 0.9, where 1 is the maximum); settings: HepG2 Attagene TRANS reporter, ERRa transactivation
Sequence of Steroid hormone receptor ERR1 (Homo sapiens) (P11474 whole entry, looked up, the tested form may be a part): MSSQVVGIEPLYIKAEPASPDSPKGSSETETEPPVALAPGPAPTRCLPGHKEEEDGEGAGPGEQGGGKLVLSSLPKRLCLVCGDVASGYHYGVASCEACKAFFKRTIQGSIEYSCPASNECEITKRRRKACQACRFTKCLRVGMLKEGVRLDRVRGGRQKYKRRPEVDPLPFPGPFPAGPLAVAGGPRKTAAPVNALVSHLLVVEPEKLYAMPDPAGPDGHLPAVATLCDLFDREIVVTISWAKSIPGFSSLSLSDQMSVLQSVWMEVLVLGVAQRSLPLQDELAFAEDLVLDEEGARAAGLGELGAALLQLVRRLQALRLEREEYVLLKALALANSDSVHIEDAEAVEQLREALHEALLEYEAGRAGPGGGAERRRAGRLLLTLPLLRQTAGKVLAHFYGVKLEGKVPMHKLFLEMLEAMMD
Method in brief: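 Reporter transcripts from ERRa-Gal4 chimera activity measured in transiently transfected human HepG2 cells 24 hours after dosing, using RT-PCR with 6-FAM primer extension, HpaI digestion and capillary electrophoresis; DMSO is baseline.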

[2] = molecular target: Estrogen-related receptor gamma (Homo sapiens) (UniProt P62508); test: ATG_ERRg_TRANS: Attagene TRANS-FACTORIAL HepG2 Assay for human Estrogen-Related Receptor gamma (ERRg) (AID 2282977; active = hit-call score of the fitted dose curve at least 0.9, where 1 is the maximum;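 also: hits increase reporter signal over DMSO so potencies reflect activators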); settings: HepG2 Attagene TRANS reporter, ERRg transactivation
Sequence of Estrogen-related receptor gamma (Homo sapiens) (P62508 whole entry, looked up, the tested form may be a part): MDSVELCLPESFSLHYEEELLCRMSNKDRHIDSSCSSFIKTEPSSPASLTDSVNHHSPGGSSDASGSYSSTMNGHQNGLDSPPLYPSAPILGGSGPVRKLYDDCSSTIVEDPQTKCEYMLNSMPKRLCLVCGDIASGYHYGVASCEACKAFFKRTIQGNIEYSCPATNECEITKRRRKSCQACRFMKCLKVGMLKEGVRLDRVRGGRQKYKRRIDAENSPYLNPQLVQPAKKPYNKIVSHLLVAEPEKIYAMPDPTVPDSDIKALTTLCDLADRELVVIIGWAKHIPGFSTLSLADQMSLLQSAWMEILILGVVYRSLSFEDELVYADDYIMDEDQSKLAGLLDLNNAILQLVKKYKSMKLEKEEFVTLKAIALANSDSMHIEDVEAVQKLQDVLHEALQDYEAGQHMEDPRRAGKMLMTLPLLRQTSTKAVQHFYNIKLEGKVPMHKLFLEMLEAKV
Method in brief: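 Induction of reporter transcripts through a chimeric NR-Gal4 protein is quantified in transfected human HepG2 liver cells after 24 h chemical exposure, using RT-PCR with capillary electrophoresis detection and DMSO as baseline.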

[3] = BSK_3C_TissueFactor: BioMAP Diversity Plus: 3C Assay for Tissue Factor Biomarker Activity (AID 2282997); settings: BioMAP 3C HUVEC, tissue factor biomarker readout; actives raise or lower the signal
Method in brief: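 Tissue factor on primary human umbilical vein endothelium was read by ELISA 24 h after dosing, gain or loss relative to DMSO. Cytotoxicity ran alongside via SRB (0.1%, TCA-fixed, 560 nm).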

[4] = BSK_3C_uPAR: BioMAP Diversity Plus: 3C Assay for Urokinase-type plasminogen activator receptor (uPAR) Biomarker Activity (AID 2282998); settings: BioMAP 3C HUVEC, uPAR biomarker ELISA; actives raise or lower the signal
Method in brief: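 Endothelial primary cells of human umbilical vein origin received test chemical; 24 h later uPAR was assayed by ELISA. Fitting was bidirectional, DMSO as negative control.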

[5] = BSK_4H_Eotaxin3: BioMAP Diversity Plus: 4H Assay for Eotaxin 3 Biomarker Activity (AID 2283000); settings: primary human endothelial cells (HUVEC); actives raise or lower the signal
Method in brief: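 Human umbilical vein endothelial cells (BSK_4H system) dosed with test chemical; Eotaxin-3 (CCL26) measured by ELISA 24 h after dosing. Bidirectional curve fitting relative to DMSO negative control as baseline.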

[6] = read-out: Intercellular Adhesion Molecule 1 (ICAM1), ICAM1 (gene 3383); test: BSK_3C_ICAM1: BioMAP Diversity Plus: 3C Assay for Intercellular Adhesion Molecule 1 (ICAM1) Biomarker Activity (AID 2283003); settings: primary human endothelial cells (HUVEC); actives raise or lower the signal
Method in brief: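 Chemicals are dosed onto primary human umbilical vein endothelium (3C system). After 24 h, ICAM-1 is measured by ELISA, and responses are fitted bidirectionally relative to DMSO.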

[7] = read-out: Interleukin-1 alpha (IL1a), IL1A (gene 3552); test: BSK_BE3C_IL1a: BioMAP Diversity Plus: BE3C Assay for Interleukin-1 alpha (IL1a) Biomarker Activity (AID 2283016); settings: primary human bronchial epithelial cells; actives raise or lower the signal
Method in brief: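 Signal from IL-1a ELISA, taken 24 h after chemical dosing of human bronchial epithelial cells, is compared with DMSO as baseline using bidirectional curve fitting.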

[8] = read-out: Monocyte Chemoattractant Protein-1 (MCP1), CCL2 (gene 6347); test: BSK_3C_MCP1: BioMAP Diversity Plus: 3C Assay for Monocyte Chemoattractant Protein-1 (MCP1) Biomarker Activity (AID 2283017); settings: primary human endothelial cells (HUVEC); actives raise or lower the signal
Method in brief: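 MCP-1 was measured by ELISA 24 h after dosing in primary HUVEC 3C cultures and fitted in both directions relative to DMSO; cytotoxicity was checked by SRB total-protein staining in parallel wells.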

[9] = read-out: Interleukin-8 (IL8), CXCL8 (gene 3576); test: BSK_3C_IL8: BioMAP Diversity Plus: 3C Assay for Interleukin-8 (IL8) Biomarker Activity (AID 2283020); settings: primary human endothelial cells (HUVEC); actives raise or lower the signal
Method in brief: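 Endothelial primary cells of human umbilical vein origin are dosed with chemical; after 24 h the IL-8 biomarker is measured by ELISA, and concentration–response is fitted in both directions versus DMSO.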

[10] = BSK_3C_SRB: Viability Assessment in the BioMAP Diversity Plus: 3C Assay (AID 2283023); settings: primary human endothelial cells (HUVEC);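 also: fitted both ways against DMSO so a hit may be signal rise or drop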
Method in brief: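 Cytotoxicity readout in parallel HUVEC 3C cultures: after 24 h compound exposure, cells fixed with 10% TCA, stained with 0.1% SRB and read at 560 nm. Gain or loss relative to DMSO fitted.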

[11] = read-out: Urokinase-type plasminogen activator receptor (uPAR), PLAUR (gene 5329); test: BSK_4H_uPAR: BioMAP Diversity Plus: 4H Assay for Urokinase-type plasminogen activator receptor (uPAR) Biomarker Activity (AID 2283030); settings: primary human endothelial cells (HUVEC); actives raise or lower the signal
Method in brief: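 uPAR level read by ELISA on HUVEC cultures (BioMAP 4H) 24 h post-dosing, analyzed for gain or loss relative to DMSO. Parallel SRB staining assessed overt cytotoxicity.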

[12] = read-out: Plasminogen activator inhibitor-1 (PAI1), SERPINE1 (gene 5054); test: BSK_BE3C_PAI1: BioMAP Diversity Plus: BE3C Assay for Plasminogen activator inhibitor-1 (PAI1) Biomarker Activity (AID 2283037); settings: primary human bronchial epithelial cells; actives raise or lower the signal
Method in brief: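 Values derive from bidirectional fitting against DMSO baseline of PAI-1 levels, measured by ELISA in human bronchial epithelial cells 24 h after compound addition.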

[13] = read-out: urokinase plasminogen activator (uPA), PLAU (gene 5328); test: BSK_BE3C_uPA: BioMAP Diversity Plus: BE3C Assay for urokinase plasminogen activator (uPA) Biomarker Activity (AID 2283038); settings: primary human bronchial epithelial cells; actives raise or lower the signal
Method in brief: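 ELISA for uPA on human primary bronchial epithelial cultures 24 h post-treatment, gain or loss against DMSO. Parallel SRB staining (0.1% after 10% TCA fixation, 560 nm) assessed overt cytotoxicity.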

[14] = read-out: Tissue plasminogen activator (tPA), PLAT (gene 5327); test: BSK_BE3C_tPA: BioMAP Diversity Plus: BE3C Assay for Tissue plasminogen activator (tPA) Biomarker Activity (AID 2283041); settings: primary human bronchial epithelial cells; actives raise or lower the signal
Method in brief: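 Gain- or loss-of-signal in tPA, measured by ELISA, derived by bidirectional fitting against DMSO. Cells: human primary bronchial epithelial; read at 24 h after chemical dosing.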

[15] = read-out: Thrombomodulin, THBD (gene 7056); test: BSK_CASM3C_Thrombomodulin: BioMAP Diversity Plus: CASM3C Assay for Thrombomodulin Biomarker Activity (AID 2283051); settings: primary human coronary artery smooth muscle cells; actives raise or lower the signal;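 also: thrombomodulin protein level measured by ELISA 24 h after dosing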
[16] = read-out: Interleukin-1 alpha (IL1a), IL1A (gene 3552); test: BSK_LPS_IL1a: BioMAP Diversity Plus: LPS Assay for Interleukin-1 alpha (IL1a) Biomarker Activity (AID 2283080); settings: primary human HUVEC with PBMC; actives raise or lower the signal
Method in brief: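 Readout is IL-1a level by ELISA, 24 h post-dose, fitted as gain or loss relative to DMSO. System: LPS-activated human primary co-culture of vascular endothelium and peripheral blood mononuclear cells, with parallel SRB total-protein cytotoxicity.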

[17] = BSK_LPS_PGE2: BioMAP Diversity Plus: LPS Assay for Prostaglandin E2 (PGE2) Biomarker Activity (AID 2283082); settings: primary human HUVEC with PBMC; actives raise or lower the signal;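 as to AC50: secreted prostaglandin E2 measured by ELISA in LPS-stimulated co-culture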
Method in brief: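 Compounds were added to the LPS co-culture of endothelium and PBMC, and PGE2 was measured by ELISA after 24 h. Responses in either direction were fitted with DMSO as baseline.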

[18] = CCTE_Harrill_HTTr_Apoptosis_MCF7: CCTE's 6-hour Apoptosis Assessment for the High-Throughput Transcriptomics (HTTr) Platform, in MCF-7 cells cultured in DMEM + 10% fetal bovine serum, Harrill Lab (AID 2284011)
Method in brief: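 High-content imaging of CellEvent Caspase 3/7 Green signal follows a six-hour exposure, with eight concentrations per chemical. MCF-7 cells grown in DMEM plus 10% fetal bovine serum; activity fitted in both directions against DMSO.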

[19] = molecular target: human Thyroid Receptor alpha (THRa1), THRA (gene 7067) (UniProt P10827); test: ATG_THRa1_TRANS: Attagene TRANS-FACTORIAL HepG2 Assay for human Thyroid Receptor alpha (THRa1) (AID 2283014; active = hit-call score of the fitted dose curve at least 0.9, where 1 is the maximum)
Sequence of human Thyroid Receptor alpha (THRa1), THRA (gene 7067) (P10827 whole entry, looked up, the tested form may be a part): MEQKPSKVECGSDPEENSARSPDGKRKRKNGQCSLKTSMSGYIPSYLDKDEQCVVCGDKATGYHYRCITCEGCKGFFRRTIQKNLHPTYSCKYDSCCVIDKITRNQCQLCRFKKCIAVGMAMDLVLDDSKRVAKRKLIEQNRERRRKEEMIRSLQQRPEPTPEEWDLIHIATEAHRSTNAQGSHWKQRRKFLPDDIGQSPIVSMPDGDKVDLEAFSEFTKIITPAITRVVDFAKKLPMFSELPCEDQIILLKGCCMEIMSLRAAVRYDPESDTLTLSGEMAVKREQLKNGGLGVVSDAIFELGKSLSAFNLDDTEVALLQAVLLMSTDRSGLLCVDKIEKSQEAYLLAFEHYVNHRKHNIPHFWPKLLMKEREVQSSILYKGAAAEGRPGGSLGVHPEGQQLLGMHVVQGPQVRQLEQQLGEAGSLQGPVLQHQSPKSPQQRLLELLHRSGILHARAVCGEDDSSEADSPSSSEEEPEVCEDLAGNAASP
Method in brief: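 Transcripts from GAL4-UAS-driven reporters, measured after 24 h compound exposure by RT-PCR plus capillary electrophoresis of 6-FAM-labeled fragments, were fitted for gain of signal relative to DMSO. Cells: transiently transfected HepG2 expressing NR-Gal4 chimeras.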

[20] = CCTE_Harrill_HTTr_Viability_MCF7: CCTE's 6-hour Cell Viability Assessment for the High-Throughput Transcriptomics (HTTr) Platform, in MCF-7 cells cultured in DMEM + 10% fetal bovine serum, Harrill Lab (AID 2284010)
Method in brief: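 Read-out is propidium iodide gain of signal by high-content imaging, reflecting membrane integrity loss. Measurements are taken 6 h after dosing, eight concentrations per chemical, with DMSO serving as baseline for bidirectional curve fitting.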

Measured: AC50

C#CC1(O)CCCCC1
inactive: [1] | [2]

Oc1cc(Cl)ccc1Cl
inactive: [3] | [4] | [5] | [6] | [7] | [8] | [9] | [10] | [11] | [12] | [13] | [14] | [15] | [16] | [17] | [18]

CCc1cc(C)cc(CC)c1-c1c(OC(=O)C(C)(C)C)n2n(c1=O)CCOCC2
active: [4] 4 µM | [5] 20 µM | [9] 0.0209 µM | [12] 6.89 µM | [14] 5.24 µM
inactive: [3] | [6] | [7] | [8] | [10] | [11] | [13] | [15] | [16] | [17] | [18]

C=Cc1cccc(CCl)c1
inactive: [19]

CN1C(=O)CCS(=O)(=O)C1c1ccc(Cl)cc1 (configuration not stated)
inactive: [19] | [20]

Cc1ccccc1CCl
inactive: [2]

C[C@]12CC[C@H](O)C[C@H]1CC[C@@H]1[C@@H]2C[C@@H](O)[C@]2(C)[C@@H](C3=CC(=O)OC3)CC[C@]12O
inactive: [2] | [19]

CNC(=N[N+](=O)[O-])NCC1CCOC1 (configuration not stated)
inactive: [18]

CC1(C)CC(=O)CC(C)(C)N1[O]
inactive: [2]

O=S(=O)(O)OOS(=O)(=O)O
inactive: [19]

O=[N+]([O-])O
active: [5] 0.433 µM
inactive: [3] | [4] | [5] | [6] | [7] | [8] | [9] | [10] | [11] | [12] | [13] | [14] | [15] | [16] | [17] | [20] | [18]

CCOC(=O)NC(=S)Nc1ccccc1NC(=S)NC(=O)OCC
inactive: [1] | [2] | [19] | [20] | [18]

O=C(O)CCCc1ccc(N(CCCl)CCCl)cc1
active: [3] 20 µM and 12.3 µM | [4] 20 µM and 16.3 µM | [5] 26.3 µM and 20 µM | [6] 20 µM | [7] 20 µM | [8] 20 µM and 28.2 µM | [10] 20 µM | [11] 0.687 µM | [12] 3.97 µM | [13] 8.11 µM | [14] 10.7 µM | [15] 5.06 µM | [16] 34.8 µM and 20 µM
inactive: [6] | [9] | [11] | [12] | [13] | [14] | [15] | [17] | [20] | [18]

O=C(CCl)c1ccccc1
inactive: [12] | [14] | [15] | [20]
active: [3] 5.4 µM | [4] 6.89 µM | [5] 4.98 µM | [6] 7.82 µM | [19] 55.9 µM | [7] 32.6 µM | [8] 7.4 µM | [9] 10.9 µM | [10] 20 µM | [11] 9.98 µM | [13] 36.2 µM | [16] 3.72 µM | [17] 5.38 µM

CC(C)COP(=O)(OCC(C)C)OCC(C)C
inactive: [1] | [3] | [4] | [5] | [6] | [19] | [7] | [8] | [9] | [10] | [11] | [12] | [13] | [14] | [15] | [16] | [17]

[CH3][Sn]([CH3])([Cl])[Cl]
inactive: [1] | [2]

CC(C)(C)C(O)C(Oc1ccc(-c2ccccc2)cc1)n1cncn1 (configuration not stated)
active: [4] 32.2 µM | [5] 32.3 µM | [8] 32.1 µM | [10] 31.7 µM | [11] 31.8 µM | [12] 5.39 µM
inactive: [3] | [6] | [7] | [9] | [13] | [14] | [15] | [16] | [17] | [20]

NNc1ccccc1
inactive: [19]

CCCOC(=O)c1ccccc1C(=O)OCCC
active: [8] 20 µM
inactive: [3] | [4] | [5] | [6] | [19] | [7] | [9] | [10] | [11] | [12] | [13] | [14] | [15] | [16] | [17] | [18]

O=C=Nc1ccccc1
inactive: [1] | [2] | [20] | [18]

CC(C)(C)C(=O)CCl
active: [3] 20 µM | [5] 20 µM | [16] 33.9 µM
inactive: [1] | [2] | [4] | [6] | [7] | [8] | [9] | [10] | [11] | [12] | [13] | [14] | [15] | [17] | [20] | [18]
